Results on 40 molecules are retold here after PubChem BioAssay (NCI).

Each structure is given as a SMILES string. Compounds without any hit were thinned out: in the full panel of roughly 83,000, 20% have a hit.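 Single-dose data. Exposure time 48 hours. Values below 10 considered active.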 Unmarked numbers belong to inactive results. Active and inactive are the calls of the source.

In this experiment the test system is OVCAR-4 ovarian. Kind of experiment: NCI-60 one-dose screen, 48 h (100 = growth as untreated, 0 = no growth, -100 = all killed). The settings on record: 10 µM.
As to `Cc1ccc(CNC(=O)Cc2ccc3c(c2)CN(C2CCC(=O)NC2=O)C3=O)cc1` (stereo not given), the growth is 0.757% (active).

Regarding `CC1(c2ccccc2)NC(=O)N(CC(=O)Nc2ccc(C(=O)/C=C/c3ccc(Br)cc3)cc2)C1=O` (stereo not given), the growth is 43.3%.

Consider `COc1ccc(-c2cc(C(=O)N=Nc3c(O)[nH]c4ccccc34)c3ccccc3n2)cc1`, for which the growth was -36.7% (active).

As to `Cc1ccn2c(C(=O)c3ccccc3)cc(-c3cc(-c4ccc(N(C)C)cc4)c(C#N)c(N)n3)c2c1`, the growth is 45.5%.

As to `COc1ccc(C(=O)/C=C/c2cc(C(F)(F)F)cc(C(F)(F)F)c2)cc1S(N)(=O)=O`, the growth was -80% (active).

Consider `COc1cccc2nc(Nc3ccc(F)c(NC(=O)c4ccc(CN5CCN(C)CC5)c(C(F)(F)F)c4)c3)ccc12`, for which the growth is 32.6%.

Turning to `O=C(Nc1cccc(C(F)(F)F)c1)c1cncc(C#Cc2cnc3ccc(N4CCOCC4)nn23)c1`, the growth is 12.7%.

Turning to `O=C(CNc1nc(-c2ccccc2)cs1)Nc1ccc([N+](=O)[O-])cc1`, the growth was 18%.

On to `COC[C@@H](CC(C)C)N=C1N/C(=C\c2ccc3ncsc3c2)C(=O)N1C`, for which the growth is 29.3%.

For `COc1ccsc1/C=N/NC(=O)c1[nH]c2ccc(Br)cc2c1-c1ccccc1`, the growth was 22.1%.

Turning to `CCOC(=O)C1NN(c2ccc(S(N)(=O)=O)cc2)c2nc3nc(-c4cccs4)cc(-c4cccs4)c3c(=O)n21` (stereo not given), the growth was 70.2%.

Regarding `Nc1cc(-c2cccc(C(=O)NCc3ccc4c(c3)OCO4)c2)ccn1`, the growth was 90.1%.

As to `O=c1c2ccccc2nc(COc2ccccc2)n1/N=C/c1ccc(N2CCCC2)cc1`, the growth is 81.8%.

For `O=C(CNc1nc(-c2ccccc2)cs1)Nc1cccc([N+](=O)[O-])c1`, the growth is -45.7% (active).

Turning to `C#CCNC(=O)[C@]12CCC(C)(C)C[C@H]1C1=CC[C@@H]3[C@@](C)(CCC#N)[C@H](C(=C)C)CC[C@@]3(C)[C@]1(C)CC2`, the growth was 68.2%.

Turning to `Cc1ccc(/C(CSc2nnc(-c3c[nH]c4ccccc34)n2-c2ccccc2)=N/O)cc1`, the growth was -87.2% (active).

For the molecule `COC1=C[C@]23CCC(=O)N2CCc2cc4c(cc2[C@@H]3[C@@H]1OC(=O)CCCC(C)C)OCO4`, the growth is 54%.

For `Cc1ccc(-c2nc3ccc(C(=O)N=Nc4c(O)[nH]c5ccc([N+](=O)[O-])cc45)cc3[nH]2)cc1`, the growth is 55.2%.

Take `Cc1ccc(-c2nc(Nc3ccccc3C(=O)O)c3ccccc3n2)cc1`: the growth was 21.8%.

As to `CSc1nc(-c2cccc(C)c2)c2cc(-c3ccccc3)n(C)c2n1`, the growth is 31.5%.

Take `CN(C)c1ccc(/C=C/C(=O)c2ccc(NC(=O)CN3C(=O)NC(C)(c4ccccc4)C3=O)cc2)cc1` (stereo not given): the growth was 55.4%.

Turning to `COc1cc(/C=C/C(=O)c2ccc(NC(=O)CN3C(=O)NC(C)(c4ccccc4)C3=O)cc2)cc(OC)c1OC` (stereo not given), the growth was 32.9%.

For `O=C(O)CCCCCCCCCCN1C(=O)/C(=C/c2cnc(-c3ccc(Cl)cc3)s2)SC1=S`, the growth was 67%.

With `O=C(Nc1cccc(C(F)(F)F)c1)c1cncc(C#Cc2cnc3cccnn23)c1`, the growth was 64.9%.

On to `CC1(c2ccccc2)NC(=O)N(CC(=O)Nc2ccc(C(=O)/C=C/c3ccccc3)cc2)C1=O` (stereo not given), for which the growth is 60.9%.

Consider `CN1C(=O)N(C)C2SC(N/N=C/c3ccccc3F)=NC21` (stereo not given), for which the growth is 92.7%.

For the molecule `COc1ccccc1C(=O)NNC(=O)CSc1nc2c(c(=O)[nH]1)CCCC2`, the growth is 105%.

As for `CCN1CCN(Cc2ccc(C(=O)Nc3cccc(-c4cn(-c5ccc6oc(=O)ccc6c5)nn4)c3)cc2C(F)(F)F)CC1`, the growth is -100% (active).

As to `COc1ccc(CN2[C@H](C(=O)NCc3ccc(C(=O)NO)cc3)Cc3c([nH]c4ccccc34)[C@H]2C2CC2)cc1`, the growth is 51.8%.

In the case of `Cn1c(O)c(N=Nc2nc(-c3cc4ccccc4oc3=O)cs2)c2cc(Br)ccc21`, the growth was 80.9%.

As for `[2H]C([2H])([2H])Oc1ccc2ncc(C#Cc3cncc(C(=O)Nc4ccc(CN5CCN(C)CC5)c(C(F)(F)F)c4)c3)n2n1`, the growth was -34.6% (active).

With `O=C(c1ccc(Cl)cc1)C1[C@H](c2ccccc2Br)[C@@H](c2ccccc2)NC12C(=O)Nc1ccc(Br)cc12` (stereo not given in full), the growth is 23.2%.

In the case of `C=C(C)[C@@H]1CC[C@]2(COP(=O)(OCC)OCC)CC[C@]3(C)[C@H](CC[C@@H]4[C@@](C)(CCCN)[C@H](C(=C)C)CC[C@]43C)[C@@H]12`, the growth was 23.2%.

Turning to `O=C(COc1ccc(NC(=O)Nc2ccc(Cl)cc2)cc1)N=Nc1c(O)[nH]c2ccc([N+](=O)[O-])cc12`, the growth is -11.6% (active).

Regarding `Cc1ccc(/C=C/C(=O)c2ccc(S(=O)(=O)NCCNc3nc(Nc4ccc(F)cc4)nc(N(C)C)n3)cc2)cc1`, the growth is 21.8%.

For `CCN1CCN(c2ccc(NC(=O)Nc3ccc(-c4cc(C(=O)NC(C)C)c5ncccc5n4)cc3)cc2C(F)(F)F)CC1`, the growth is -83.2% (active).

As for `CCOc1ccc(Nc2nc3ccccc3nc2Nc2ccc(OCC)cc2)cc1`, the growth was 52.7%.

Take `O=C(c1ccc(Cl)cc1)C1[C@H](c2ccc(Br)cc2)[C@@H](c2ccccc2)NC12C(=O)Nc1ccc(Br)cc12` (stereo not given in full): the growth is -0.87% (active).

Consider `COc1cnc2c(c1)C(=O)c1c-2n(CCCNC(C)C)c(=O)c2cc(OC)c(OC)cc12`, for which the growth is 28.2%.

For `OCCCNc1oc(-c2ccccc2)nc1[P+](c1ccccc1)(c1ccccc1)c1ccccc1`, the growth is 16.6%.
